Data: PubChem BioAssay (NCATS)
Values joined by “and” are separate entries in the source; they are usually repeats but may differ in a detail not shown here. Equal entries are not always repeated. Inconclusive results are not listed. Active and inactive are the calls of the source. Unless noted, calls follow the shape of the dose curve; as a rule, active = well fitted curve in the direction sought with a large enough effect; inconclusive = small, poorly fitted or top-dose-only effect, or another doubt; inactive = no such curve, though single readings can be large; an effect the other way counts as inactive or inconclusive.

Experiments:
[1] = Cell Viability - BJ (AID 421; calls by dose curve;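 also: potency is read from the fitted curve at half-maximal effect; cells exposed to compound for 40 hours at 37 °C before readout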); settings: BJ fibroblast viability, qHTS
Procedure, shortened: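 Quantitative HTS: ATP depletion in BJ cells after 40 hr compound exposure in complete culture medium, detected with CellTiter-Glo; AC50 from standard Hill fits.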

[2] = Cell Viability - HepG2 (AID 433; calls by dose curve;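 also: potency is read from the fitted curve at half-maximal effect; cells exposed to compound for 40 hours; potency for ATP loss meaning cytotoxicity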); settings: qHTS
Procedure, shortened: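 HepG2 cells, 1500 per well, treated 40 hr at 37 °C in complete medium; viability from intracellular ATP by CellTiter-Glo luminescence. Normalized to DMSO and 100 uM tamoxifen; AC50 from Hill fit of qHTS concentration-response.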

[3] = Cell Viability - HUV-EC-C (AID 542); settings: HUV-EC-C endothelial cell viability, qHTS; series mostly up to 92.2 µM;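 also: cells exposed to compound for 40 hours; % is scaled to controls: 0 for no effect and ±100 for the full control effect; nearly all actives have a fitted effect of over 35% in size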
Procedure, shortened: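 Decrease in cellular ATP, quantified by luciferase luminescence, reflects toxicity in normal human vascular endothelial HUV-EC-C cells given compound for 40 hr in complete culture medium. Values are AC50s from concentration-response curves.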

[4] = Cell Viability - Mesenchymal (AID 546); settings: mesenchymal cells viability, qHTS; activity change, negative = cytotoxicity: at 91.7 µM (top of the series);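 also: cells exposed to compound for 40 hours before reading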
Procedure, shortened: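 Normal human renal glomerulus-derived kidney mesenchymal cells, 1000 per well in complete medium, were treated with compounds for 40 hr at 37 °C. Viability was read as intracellular ATP by CellTiter-Glo luminescence; AC50 values came from Hill-equation fits of qHTS concentration-response data.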

[5] = Cellular Toxicity (caspase-3) Jurkat (AID 655); settings: Jurkat caspase-3 activation, luminescence; caspase-3 activation: at 92.2 µM (top of the series), DMSO = 0%, tamoxifen = 100%;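 also: cells exposed to compound for 16 h at 37 °C before reading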
Procedure, shortened: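 Jurkat cells (5000/well) in complete medium exposed 16 h at 37 C; caspase-3/7 activity read by Caspase-Glo luminescence after 20 min at room temperature. Normalized to DMSO and 100 uM tamoxifen; AC50 from Hill fits.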

[6] = Cell Viability - LYMP1-002 - Assay at 16 hr (AID 948); settings: LYMP1-002 lymphoblastoid cell viability; series mostly up to 92.2 µM;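 also: 0% = DMSO alone and full effect = 92 µM tetraoctylammonium bromide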
Procedure, shortened: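 LYMP1-002 human lymphoblastoid cells, 2500/well, were treated with compounds for 16 hr at 37 C in complete medium. Viability was read as intracellular ATP by CellTiter-Glo luminescence, and AC50 was derived from a Hill fit to concentration-response data.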

[7] = MultiTox-Fluor Cytotoxicity Assay - LYMP1-002 - Live Cells (AID 955); settings: LYMP1-002 lymphoblastoid live-cell protease fluorescence viability; series mostly up to 46.1 µM;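 also: cells exposed to compound for 16 hours; % is scaled to controls: 0 for no effect and ±100 for the full control effect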
Procedure, shortened: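 Cytotoxicity in the human lymphoblastoid line LYMP1-002 is measured as loss of live-cell protease activity after 16 h treatment in complete culture medium. AC50 is derived from Hill-equation fits of qHTS concentration-response data.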

[8] = Cell Viability - LYMP2-023 (AID 975); settings: LYMP2-023 lymphoblastoid cell viability; series mostly up to 92.2 µM;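 also: cellular ATP measured by luciferase luminescence as viability proxy; cells exposed to compound for 24 hours at 37 °C; plate controls were DMSO only for no effect and 92 µM tetraoctylammonium bromide control for full effect; nearly all actives have a fitted effect of over 55% in size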
Procedure, shortened: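 Concentration-dependent drop in intracellular ATP measures acute cytotoxicity in a human lymphoblastoid line treated for 24 hours in complete culture medium. AC50 values are taken from Hill-equation fits of qHTS data.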

[9] = Cell Viability - LYMP2-025 (AID 976); settings: LYMP2-025 lymphoblastoid cell viability; series mostly up to 92.2 µM;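 also: plate controls were DMSO only for no effect and tetraoctylammonium bromide control for full effect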
Procedure, shortened: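 In qHTS format, LYMP2-025 lymphoblastoid cells in complete culture medium received compound for 24 hr; ATP-based CellTiter-Glo signal gave viability, with AC50 derived by Hill equation.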

[10] = Cell Viability - LYMP2-016 (AID 984); settings: LYMP2-016 lymphoblastoid cell viability, qHTS; series mostly up to 92.2 µM;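 also: cells exposed to compound for 24 hours at 37 °C; % is scaled to controls: 0 for no effect and ±100 for the full control effect; nearly all actives have a fitted effect of over 55% in size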
Procedure, shortened: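 Human lymphoblastoid LYMP2-016 cells, 2500 per well, treated with compounds for 24 h at 37 C. Viability read as intracellular ATP by CellTiter-Glo luminescence after 30 min at room temperature; AC50 from Hill fits of concentration-response.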

[11] = Cell Viability - LYMP2-026 (AID 989); settings: LYMP2-026 lymphoblastoid cell viability, qHTS; series mostly up to 92.2 µM; also: % is scaled to controls: 0 for no effect and ±100 for the full control effect; nearly all actives have a fitted effect of over 50% in size
Procedure, shortened: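 Concentration-dependent loss of intracellular ATP in human lymphoblastoid cells after 24 hr at 37 C, quantified by luciferase luminescence. AC50 derived from standard Hill equation.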

[12] = Cell Viability - LYMP1-002 - Assay at 40 hr (AID 994); settings: LYMP1-002 lymphoblastoid cell viability; series mostly up to 92.2 µM;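 also: 0% = DMSO only and full inhibition = 92 µM tetraoctylammonium bromide; nearly all actives have a fitted effect of over 60% in size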
Procedure, shortened: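 Viability in the human lymphoblastoid line was measured as intracellular ATP via CellTiter-Glo after 40 hr compound exposure. Tetraoctylammonium bromide served as positive control.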

[13] = qHTS assay for cell viability of HEK293 cells (AID 743288); settings: ATP luminescence (CellTiter-Glo), 18 h; max response: hits give low values; also: nearly all actives have a fitted effect of over 50% in size; also: potency is read from the fitted curve at half-maximal effect; as to max response: % is scaled to controls: 0 for no effect and ±100 for the full control effect
Procedure, shortened: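 Parental HEK293 cells, 2,000 per well, preincubated at least 5 h at 37 C, then exposed to compounds in DMSO for 18 h at 37 C. Viability by CellTiter-Glo ATP luminescence after 30 min at room temperature.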

[14] = Cellular Toxicity (caspase-3) NIH 3T3 (AID 666); settings: NIH 3T3 caspase-3 activation, apoptosis/toxicity, 0% DMSO, 100% is 100 µM tamoxifen; series mostly up to 92.2 µM;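 also: caspase signal read after 16 h compound exposure; 0% = DMSO basal and 100% = 100 µM tamoxifen stimulation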
Procedure, shortened: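 Concentration-response qHTS in NIH 3T3 mouse fibroblasts scores caspase-3/7 activation as rising luminescence after 16 hr compound exposure. Signals are scaled between DMSO-only and 100 uM tamoxifen.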

[15] = Cell Viability - LYMP2-011 (AID 969); settings: LYMP2-011 lymphoblastoid cells viability; series mostly up to 92.2 µM;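 also: 0% = DMSO only and full inhibition = 92 µM tetraoctylammonium bromide; nearly all actives have a fitted effect of over 60% in size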
Procedure, shortened: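 Acute toxicity is scored as a concentration-dependent drop in intracellular ATP of a human lymphoblastoid line after 24 hr treatment. Values are AC50s modeled with the Hill equation.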

[16] = Cell Viability - LYMP2-013 (AID 970); settings: LYMP2-013 lymphoblastoid cells viability; series mostly up to 92.2 µM;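 also: 0% = DMSO only and full inhibition = tetraoctylammonium bromide control; nearly all actives have a fitted effect of over 55% in size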
Procedure, shortened: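 Acute toxicity was measured in human lymphoblastoid cells (2500/well) exposed to compound titrations for 24 hr, with ATP luminescence (CellTiter-Glo) as read-out and AC50 fitted by Hill equation.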

[17] = Cell Viability - LYMP2-007 (AID 979); settings: LYMP2-007 lymphoblastoid cell viability; series mostly up to 92.2 µM;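 also: cells exposed to compound for 24 h before reading; 0% = DMSO only and the negative end = 92 µM tetraoctylammonium bromide; nearly all actives have a fitted effect of over 60% in size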
Procedure, shortened: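 Acute toxicity is scored as a concentration-dependent fall in intracellular ATP in human lymphoblastoid cells treated 24 hr at 37 C, measured by luciferase luminescence; Hill-equation modelling yields AC50.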

[18] = Cell Viability - LYMP2-008 (AID 980); settings: LYMP2-008 lymphoblastoid cell viability, qHTS; series mostly up to 92.2 µM; also: % is scaled to controls: 0 for no effect and ±100 for the full control effect; nearly all actives have a fitted effect of over 60% in size
Procedure, shortened: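 Acute cytotoxicity is scored as concentration-dependent loss of cellular ATP in a human lymphoblastoid line after 24 hr treatment at 37 C. ATP is quantified by luciferase luminescence.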

[19] = Cell Viability - LYMP2-014 (AID 983); settings: LYMP2-014 lymphoblastoid cells, viability qHTS; series mostly up to 92.2 µM;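 also: plate controls were DMSO only for no effect and 92 µM tetraoctylammonium bromide for full effect; nearly all actives have a fitted effect of over 50% in size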
Procedure, shortened: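 Decrease in intracellular ATP after 24 hr treatment at 37 C, measured by luciferase luminescence, indicated cytotoxicity. Concentration-response data were fitted with the standard Hill equation to give AC50.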

[20] = Cell Viability - LYMP2-018 (AID 985); settings: LYMP2-018 lymphoblastoid cells, viability (qHTS); series mostly up to 92.2 µM;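 also: compound exposure lasted 24 hr at 37 °C; plate controls were DMSO only for no effect and tetraoctylammonium bromide at 92 µM for full effect; nearly all actives have a fitted effect of over 50% in size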
Procedure, shortened: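 Acute cytotoxicity is scored as a concentration-dependent drop in intracellular ATP after 24 hr exposure of the lymphoblastoid line in complete culture medium, measured by luciferase luminescence. Potency is expressed as AC50 from Hill modelling.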

O=[N+]([O-])c1cc(Cl)c(Cl)c(Cl)c1Cl
inactive: Potency [1] > 92 µM | Potency [2] > 92 µM | Potency [3] | Potency [4] | Potency [5] | Potency [6] | outcome [7] | Potency [8] | Potency [9] | Potency [10] | Potency [11] | Potency [12] | max response [13] -2.48%

NC(=O)Nc1nc2ccccc2[nH]1
inactive: Potency [1] > 92 µM | Potency [2] > 92 µM | Potency [3] | Potency [4] | Potency [5] | outcome [14] | Potency [6] | outcome [7] | Potency [15] | Potency [16] | Potency [8] | Potency [9] | Potency [17] | Potency [18] | Potency [19] | Potency [10] | Potency [20] | Potency [11] | Potency [12] | max response [13] -5.65%

O=C1OC(=O)c2ccccc21
inactive: Potency [1] > 92 µM | Potency [2] > 92 µM | Potency [3] | Potency [4] | outcome [14] | Potency [6] | outcome [7] | Potency [15] | Potency [16] | Potency [8] | Potency [9] | Potency [17] | Potency [18] | Potency [19] | Potency [10] | Potency [20] | Potency [11] | Potency [12] | max response [13] -11.3%

Cc1cc2nc(N)sc2cc1C
inactive: Potency [1] > 92 µM | Potency [5] | Potency [6] | outcome [7] | Potency [15] | Potency [16] | Potency [8] | Potency [9] | Potency [17] | Potency [18] | Potency [19] | Potency [10] | Potency [20] | Potency [11] | Potency [12] | max response [13] -12.3%

O=C=Nc1ccc(Cl)c(Cl)c1
inactive: outcome [14] | Potency [6] | Potency [11]

O=Nc1ccc(Nc2ccccc2)cc1
inactive: Potency [2] > 92 µM | Potency [4] | outcome [14]
active: Potency [13] 39.8 µM and 20 µM

CCN(CC)c1ccc(N)cc1
inactive: Potency [3] | Potency [4] | Potency [5] | outcome [14] | Potency [6] | Potency [9] | Potency [11]

CC(/C=C/C=C(C)/C=C/C(=O)O)=C\C=C\C=C(C)\C=C\C=C(C)\C=C\C(=O)O
inactive: Potency [1] > 92 µM | Potency [2] > 92 µM | Potency [3] | Potency [4] | Potency [5] | Potency [6] | outcome [7] | Potency [15] | Potency [16] | Potency [8] | Potency [9] | Potency [17] | Potency [18] | Potency [19] | Potency [10] | Potency [20] | Potency [11] | Potency [12] | max response [13] -0.748%

CCOc1ccc2nc(N)sc2c1
inactive: Potency [1] > 92 µM | Potency [2] > 92 µM | Potency [3] | Potency [4] | Potency [5] | outcome [14] | Potency [6] | outcome [7] | Potency [15] | Potency [16] | Potency [8] | Potency [9] | Potency [17] | Potency [18] | Potency [19] | Potency [10] | Potency [20] | Potency [11] | Potency [12] | max response [13] -4.83%

O=[N+]([O-])c1cc(N(CCO)CCO)ccc1NCCO
inactive: Potency [5] | outcome [14] | outcome [7] | Potency [15] | Potency [9] | Potency [17] | Potency [18] | Potency [19] | Potency [10] | Potency [20] | Potency [11] | Potency [12]
active: Potency [13] 44.7 µM
